TRHR PAM: allosteric enhancers of human TRH receptor | P34981 | 360,000 tested, 0.66% active | AID 493056 | enhancement, % at 2 µM | TRHR cells, fluo-8 calcium fluorescence, EC20 TRH enhancement; in the data active means enhancement above about 30%; further: 0% is about no effect
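Enhancer read-out: after compound pinning and an initial kinetic agonist-mode read, an EC20 of TRH (10 nM final) was injected and fluo-8 calcium signal (Ex 480/Em 530) followed at 1 s/cycle for 100 cycles in TRHR-expressing cells.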
D1 PAM: potentiators of human D1 dopamine receptor | AID 504651 | 360,000 tested, 0.036% active | potentiation, % at 10 µM | HEK293 TREx D1 cells, calcium flux, dopamine EC20 potentiation | P21728; in the data active means potentiation above about 30%; further: 0% is about no effect
D1 ag: human D1 receptor agonism | HEK293 T-REx D1 cells, calcium flux, agonist mode | 360,000 tested, 1% active | activation, % at 2 µM; further: 0% is about no effect
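Tetracycline-induced HEK293 TREx D1 cells, force-coupled to calcium signalling, were dye-loaded with a no-wash calcium kit. Compound was pin-added after a 10 s baseline. Fluorescence was read kinetically at 1 cycle/s for 180 s, with calcium rises flagged as agonism.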
TRHR ag: TRH receptor (human) agonism. activation, % at 2 µM. P34981. TRHR cells, calcium flux fluo-8, FDSS agonist mode. 360,000 tested, 0.18% active; further: 0% is about no effect
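TRHR-expressing cells, plated overnight in medium with 10% serum, were loaded with fluo-8 calcium dye at room temperature. After a 10 s baseline, library compound was pin-added and calcium release was recorded kinetically (ex 480/em 530) as agonist response.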
USP1-UAF1 inh: inhibitors of human USP1/UAF1 deubiquitinase. recombinant USP1/UAF1, Ub-Rhodamine cleavage fluorescence. Potency, µM (series often up to 57.1 µM), inactives show at the top dose activity change, negative = inhibition, usual class: inhibitors. 390,000 tested, 0.23% active; active means well fitted inhibition curve with a large enough effect; inconclusive means small, poorly fitted or top-dose-only effect; inactive means no such curve, though single readings can be large or run the other way; further: potency means the concentration at half of the fitted maximal effect; on the % scale 0 is the no-effect control and ±100 the full control effect; nearly all actives have a fitted effect of over 60% in size
Target sequence (O94782 whole entry, looked up): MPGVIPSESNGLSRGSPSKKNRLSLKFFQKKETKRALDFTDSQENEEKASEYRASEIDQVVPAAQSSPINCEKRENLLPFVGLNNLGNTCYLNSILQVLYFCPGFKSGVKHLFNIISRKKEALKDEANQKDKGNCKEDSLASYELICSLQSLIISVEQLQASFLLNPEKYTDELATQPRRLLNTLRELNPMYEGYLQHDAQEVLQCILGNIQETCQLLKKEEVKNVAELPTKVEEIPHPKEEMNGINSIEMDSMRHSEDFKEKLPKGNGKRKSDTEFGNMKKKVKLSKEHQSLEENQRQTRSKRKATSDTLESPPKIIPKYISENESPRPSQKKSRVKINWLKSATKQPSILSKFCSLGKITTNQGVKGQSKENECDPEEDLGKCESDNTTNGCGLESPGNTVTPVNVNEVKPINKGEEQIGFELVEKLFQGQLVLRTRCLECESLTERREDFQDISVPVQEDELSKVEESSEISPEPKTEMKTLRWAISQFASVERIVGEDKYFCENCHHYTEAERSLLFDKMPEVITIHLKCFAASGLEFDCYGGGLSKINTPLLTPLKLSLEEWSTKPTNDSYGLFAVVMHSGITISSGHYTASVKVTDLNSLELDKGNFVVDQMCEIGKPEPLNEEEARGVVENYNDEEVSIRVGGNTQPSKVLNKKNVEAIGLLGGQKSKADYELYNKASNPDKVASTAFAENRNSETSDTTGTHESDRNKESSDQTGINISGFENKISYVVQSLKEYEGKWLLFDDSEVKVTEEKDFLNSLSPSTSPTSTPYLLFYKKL
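High-throughput fluorogenic screen: 1nM USP1/UAF1 complex, Ub-Rho substrate 150nM final, 50mM HEPES pH 7.8 with 0.5mM EDTA, 0.1 mg/ml BSA, 1mM TCEP and 0.01% Tween-20.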
D1 antagonist: human D1 dopamine receptor antagonism; HEK293 TREx D1 cells, calcium flux, dopamine EC80; stronger effect = lower value; activity change, negative = inhibition, % at 10 µM; 360,000 tested, 3.2% active; AID 504652; in the data active means activity change below about -30%; further: on the % scale 0 is the no-effect control and ±100 the full control effect
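Cells carrying a force-coupled, tetracycline-inducible human D1 receptor report calcium flux. Each well gets a 10 s baseline, compound with 180 s monitoring, then an EC80 dopamine stimulus with a second 180 s kinetic read.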
The depositor's hits bear a star; ? = inconclusive; . = no result shown. Only some compounds are listed: those with a hit (about 4.4% of all), similar ones and a draw of the others. Unless noted, no stated cut-off is given here; in the data, active means activation above about 30%; inactive means the rest.

SMILES | TRHR PAM | D1 PAM | D1 ag | TRHR ag | USP1-UAF1 inh | D1 antagonist
CN(CC(=O)NCc1ccc(Cl)cc1)S(=O)(=O)c1ccc2c(c1)c(=O)n(C)c(=O)n2C | 24 | 4 | 0 | 0 | -9% | -44*
Cc1cccc(N2C(=O)N(Cc3cc(=O)n4ccccc4n3)c3ccccc3S2(=O)=O)c1 | 7 | 3 | 0 | 0 | -22% | -69*
CCc1nc2nc(C)cc(Nc3ccc(OC)cc3OC)n2n1 | 1 | 1 | 0 | -1 | -2% | -13
CCCc1cc(NCCCCO)n2c(nc3ccccc32)c1C#N | 3 | 0 | 8 | 0 | -24% | -36*
O=C(Nc1ccnn1C1CCN(Cc2cc3ccccc3[nH]2)CC1)C1CCOC1 (configuration not stated) | -2 | -9 | 10 | 18 | . | -32*
CCC(Sc1nc(-c2ccccc2F)nc2c1Cc1c(CO)cnc(C)c1O2)C(=O)Nc1cc(C)ccc1C (configuration not stated) | -4 | 4 | 0 | 0 | ? | -4
CCc1ccc(C2c3c(oc4ccc(F)cc4c3=O)C(=O)N2c2nc(C)c(C(=O)OC)s2)cc1 (configuration not stated) | 4 | -10 | 0 | 1 | -7% | -69*
COc1cccc(C2c3[nH]c4ccccc4c3CCN2Cc2cnc(C)s2)c1OC (configuration not stated) | 28 | 6 | 1 | 0 | -9% | -43*
CCCC(=O)Nc1nnc(S(=O)(=O)N(C)Cc2ccc(Cl)cc2)s1 | -3 | 0 | 1 | 0 | -27% | 0
N#C/C(=C/c1ccc(N2CCOCC2)o1)C(=O)Nc1ccccc1 | 10 | 0 | 215* | 90* | 25µM* | -14
COC(=O)c1ccccc1NC(=O)Cn1cnc2c(cnn2-c2ccc(C)c(C)c2)c1=O | . | . | . | . | 1% | .
CCCCCCc1cc2cc(-c3nnc(-c4ccccc4O)o3)c(=O)oc2cc1O | 51* | 0 | 356* | 147* | 8.9µM* | 2
CCOc1ccc2c(c1)c(=O)c(C(=O)c1ccc3c(c1)OCO3)cn2Cc1cccc(F)c1 | 5 | 0 | 4 | 0 | -22% | -2
CN(C)c1ccc(C=c2c3ccccc3n3c2cc(-c2ccc(Cl)cc2)[n+]3C)cc1 | . | . | . | . | -20% | .
C=Cc1ccc(CSc2nc(-c3ccc(C)cc3)nc3c2Cc2c(CO)cnc(C)c2O3)cc1 | 0 | 3 | 1 | 0 | -19% | -3
Cc1c(Cl)cccc1N1C(=O)c2ccccc2C1=O | -4 | -1 | 1 | -1 | -8% | -19
Cc1ccc(NC2=C/C(=N/S(=O)(=O)c3cccs3)c3ccccc3C2=O)cc1 | 1 | -2 | -2 | 0 | ? | 4
O=C(NCc1cccc(F)c1)c1cccc(NC(=O)c2nsc3ccccc23)c1 | -1 | -3 | 5 | 0 | -15% | 13
Cc1[nH]c2ccccc2c1/C=N/NC(=O)CCC(=O)Nc1ccccc1 | 17 | -4 | 1 | 1 | -1% | -48*
CCS(=O)(=O)N1CCc2cc(C(=O)N3CCN(c4cccc(C(F)(F)F)c4)CC3)ccc21 | -3 | -4 | 0 | -1 | -22% | -3
Cc1ccc(N2CCN(C(=O)c3ccccc3)CC2)c(C)c1 | 0 | -2 | 1 | 1 | -6% | -13
Cc1cc(NC(=O)CSCC(=O)Nc2ccccc2Oc2ccccc2)no1 | -3 | 2 | 3 | -1 | -4% | -37*
CCC(C)NC(=O)c1ccccc1NC(=O)C1CCN(S(=O)(=O)Cc2ccccc2)CC1 (configuration not stated) | 0 | -1 | 0 | 0 | -18% | 6
Cc1c(CNC(=O)C2CCC(=O)N(CCc3ccccc3)C2)cnn1C (configuration not stated) | 3 | 2 | 4 | 0 | -7% | -33*
Clc1ccccc1Nc1ncnc2c1nc1n2CCCCC1 | 9 | 2 | 5 | -1 | -23% | 3
Cc1cccc(/C=N/N(CCO)C2=NS(=O)(=O)c3ccccc32)c1 | 6 | -6 | 2 | -1 | -15% | -34*
COc1ccc(CCC(C)NCCc2ccc(Cl)cc2Cl)cc1 (configuration not stated) | 9 | -9 | 51* | 4 | -21% | 24
CC(C)(C)OC(=O)NCc1nnc(C(C(=O)OCc2ccccc2)c2ccccc2)s1 (configuration not stated) | 1 | -7 | 1 | -1 | . | -18
